The source of these data is PubChem BioAssay (NCATS).

Molecules are shown by their SMILES. Inconclusive results are not listed. The source made the active and inactive calls. Unless noted, calls follow the shape of the dose curve; as a rule, active = well fitted curve in the direction sought with a large enough effect; inconclusive = small, poorly fitted or top-dose-only effect, or another doubt; inactive = no such curve, though single readings can be large; an effect the other way counts as inactive or inconclusive.

Assay [1] is described as follows: qHTS for Inhibitors of the Functional Ribonucleoprotein Complex (vRNP) of Lymphocytic Choriomeningitis Arenaviruses (LCMV): Viability assay - alamar blue signal for LCMV Primary Screen (AID 1347085; calls by dose curve; tested in HEK293 reporter line; also: nearly all actives have a fitted effect of over 80% in size; also: potency is read from the fitted curve at half-maximal effect). A general note: qHTS replaces the single test concentration by a dilution series.
Assay [2] has as its target Nucleoprotein (Lymphocytic choriomeningitis virus (strain Armstrong)) (UniProt P09992). Nature of the assay: qHTS for Inhibitors of the Functional Ribonucleoprotein Complex (vRNP) of Lymphocytic Choriomeningitis Arenaviruses (LCMV): LCMV Primary Screen - GLuc reporter signal (AID 1347086; calls by dose curve; also: nearly all actives have a fitted effect of over 70% in size; also: potency is read from the fitted curve at half-maximal effect).
A short description of assay [3]: qHTS of pediatric cancer cell lines to identify multiple opportunities for drug repurposing: Primary screen for TC32 cells (AID 1347089). Also: nearly all actives have a fitted effect of over 60% in size. Also: potency is read from the fitted curve at half-maximal effect. The method, boiled down: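 Luminescent CellTiter-Glo read-out of metabolically active TC32 cells after 48 h compound exposure. Primary: MIPE 11-point, 0.78 nM–46 µM; NPC 8-point, 0.59 nM–46 µM. Confirmatory: 11-point dilutions.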

The nature of assay [4]: qHTS of pediatric cancer cell lines to identify multiple opportunities for drug repurposing: Primary screen for DAOY cells (AID 1347090). Also: nearly all actives have a fitted effect of over 55% in size. Also: potency is read from the fitted curve at half-maximal effect. The method, boiled down:
(§1)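 Cell viability, CellTiter-Glo luminescence; 500-1,000 cells/well, 8- or 11-point titration, 48 h compound exposure at 37 degrees C, 5% CO2. Controls: DMSO neutral, bortezomib 2.3 µM final as positive.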

Assay [5] can be described thus: qHTS of pediatric cancer cell lines to identify multiple opportunities for drug repurposing: Primary screen for SJ-GBM2 cells (AID 1347091). Also: potency is read from the fitted curve at half-maximal effect. The procedure, abridged:
as §1

The nature of assay [6]: qHTS of pediatric cancer cell lines to identify multiple opportunities for drug repurposing: Primary screen for A673 cells (AID 1347092). Also: nearly all actives have a fitted effect of over 45% in size. Also: potency is read from the fitted curve at half-maximal effect. The procedure, abridged:
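A673 cells (500-1,000 cells/well in growth media) were pre-incubated 5 h at 37 degrees C, then exposed to compounds for 48 h. Viability was read as CellTiter-Glo luminescence; concentration-response curves came directly from the primary screen.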

Assay [7] is described as follows: qHTS of pediatric cancer cell lines to identify multiple opportunities for drug repurposing: Primary screen for SK-N-MC cells (AID 1347093). Also: potency is read from the fitted curve at half-maximal effect. The method, boiled down: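 Metabolically active cells were quantified by ATP-dependent luminescence (CellTiter-Glo, 15 min at room temperature) following 48 h treatment. Cells had been plated at 500-1,000 per well and settled for 5 h beforehand.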

Assay [8] can be described thus: qHTS of pediatric cancer cell lines to identify multiple opportunities for drug repurposing: Primary screen for BT-37 cells (AID 1347094). Also: potency is read from the fitted curve at half-maximal effect. The procedure, abridged:
(§2)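 Plated cells (500-1,000 per well, growth media) were allowed to settle for 5 hours, treated with compound dilutions for 48 hours, then lysed with CellTiter-Glo for 15 min at room temperature before luminescence reading.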

Assay [9] is described as follows: qHTS of pediatric cancer cell lines to identify multiple opportunities for drug repurposing: Primary screen for U-2 OS cells (AID 1347096). Also: nearly all actives have a fitted effect of over 50% in size. Also: potency is read from the fitted curve at half-maximal effect. The procedure, abridged:
(§3)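 Cells (500-1,000/well) rested 5 h, then received compounds for 48 h; metabolically active cells were measured by CellTiter-Glo luminescence. Final concentrations spanned up to 46 µM (MIPE, 11-point) or 0.59 nM-46 µM (NPC, 8-point) in primary screens, 11-point in follow-ups.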

Assay [10] in a line: qHTS of pediatric cancer cell lines to identify multiple opportunities for drug repurposing: Primary screen for Saos-2 cells (AID 1347097). Also: nearly all actives have a fitted effect of over 40% in size. Also: potency is read from the fitted curve at half-maximal effect. The method, boiled down:
as §2

Assay [11] can be described thus: qHTS of pediatric cancer cell lines to identify multiple opportunities for drug repurposing: Primary screen for SK-N-SH cells (AID 1347098). Also: nearly all actives have a fitted effect of over 65% in size. Also: potency is read from the fitted curve at half-maximal effect. The procedure, abridged:
as §3

A short description of assay [12]: qHTS of pediatric cancer cell lines to identify multiple opportunities for drug repurposing: Primary screen for NB1643 cells (AID 1347099). Also: nearly all actives have a fitted effect of over 50% in size. Also: potency is read from the fitted curve at half-maximal effect. The method, boiled down:
as §2

Assay [13] is described as follows: qHTS of pediatric cancer cell lines to identify multiple opportunities for drug repurposing: Primary screen for LAN-5 cells (AID 1347100). Also: potency is read from the fitted curve at half-maximal effect. The procedure, abridged: as §3
Assay [14] can be described thus: qHTS of pediatric cancer cell lines to identify multiple opportunities for drug repurposing: Primary screen for BT-12 cells (AID 1347101). Also: nearly all actives have a fitted effect of over 25% in size. Also: potency is read from the fitted curve at half-maximal effect. The procedure, abridged:
as §3

Assay [15] can be described thus: qHTS of pediatric cancer cell lines to identify multiple opportunities for drug repurposing: Primary screen for Rh18 cells (AID 1347102). Also: nearly all actives have a fitted effect of over 65% in size. Also: potency is read from the fitted curve at half-maximal effect. The method, boiled down:
as §3

A short description of assay [16]: qHTS of pediatric cancer cell lines to identify multiple opportunities for drug repurposing: Primary screen for OHS-50 cells (AID 1347103). Also: nearly all actives have a fitted effect of over 40% in size. Also: potency is read from the fitted curve at half-maximal effect. The method, boiled down: as §3
The nature of assay [17]: qHTS of pediatric cancer cell lines to identify multiple opportunities for drug repurposing: Primary screen for RD cells (AID 1347104). Also: nearly all actives have a fitted effect of over 55% in size. Also: potency is read from the fitted curve at half-maximal effect. The method, boiled down:
as §2

A short description of assay [18]: qHTS of pediatric cancer cell lines to identify multiple opportunities for drug repurposing: Primary screen for MG 63 (6-TG R) cells (AID 1347105). Also: nearly all actives have a fitted effect of over 50% in size. Also: potency is read from the fitted curve at half-maximal effect. The method, boiled down:
as §2

Assay [19] can be described thus: qHTS of pediatric cancer cell lines to identify multiple opportunities for drug repurposing: Primary screen for control Hh wild type fibroblast cells (AID 1347106).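 Also: series mostly up to about 46 µM; a drop in luminescence marks cytotoxicity and a rise apparent proliferation; nearly all actives have a fitted effect of over 55% in size.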 The procedure, abridged: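 Viability after 48 h compound treatment at 37C, 500-1,000 cells/well, read as ATP luminescence with CellTiter-Glo. Primary screens used 11-point (MIPE, 0.78 nM-46 µM) or 8-point (NPC, 0.59 nM-46 µM) final concentrations; follow-up screens used 11-point dilutions.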

Assay [20] in a line: qHTS of pediatric cancer cell lines to identify multiple opportunities for drug repurposing: Primary screen for NB-EBc1 cells (AID 1347095). Also: potency is read from the fitted curve at half-maximal effect. The method, boiled down: as §2

Nucleoprotein (Lymphocytic choriomeningitis virus (strain Armstrong)), sequence (P09992 whole entry, looked up): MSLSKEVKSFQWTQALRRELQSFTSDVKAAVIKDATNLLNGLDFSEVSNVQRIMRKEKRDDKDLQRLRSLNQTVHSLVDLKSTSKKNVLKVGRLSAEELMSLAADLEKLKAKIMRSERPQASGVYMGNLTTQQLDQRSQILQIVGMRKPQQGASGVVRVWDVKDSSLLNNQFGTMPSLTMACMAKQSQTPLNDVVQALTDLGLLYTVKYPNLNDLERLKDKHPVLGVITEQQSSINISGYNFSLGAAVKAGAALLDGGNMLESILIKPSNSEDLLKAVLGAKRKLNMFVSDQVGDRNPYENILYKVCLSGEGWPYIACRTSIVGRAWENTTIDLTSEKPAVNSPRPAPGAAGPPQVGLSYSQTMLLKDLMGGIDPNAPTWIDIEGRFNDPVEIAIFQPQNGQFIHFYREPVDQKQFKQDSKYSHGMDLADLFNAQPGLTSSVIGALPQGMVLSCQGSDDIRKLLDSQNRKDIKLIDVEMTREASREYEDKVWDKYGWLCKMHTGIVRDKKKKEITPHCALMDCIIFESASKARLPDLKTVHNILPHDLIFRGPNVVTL

In the case of `O=S(=O)(O)C(F)(F)C(F)(F)C(F)(F)C(F)(F)C(F)(F)C(F)(F)C(F)(F)C(F)(F)F`, the Potency entry in [1], in assay [2], in assay [3], in assay [4], in assay [5] and in [6] was “inactive” throughout. The Potency entry in assay [7], in assay [8], in assay [9], in assay [10], in assay [11] and in assay [12] was “inactive” each time. In addition, the Potency result in assay [13], in [14], in [15], in assay [16], in assay [17] and in assay [18] was “inactive” throughout. Moreover, in assay [19], the Potency result was “inactive”.
For `CC(C)(C)C(O)C(Oc1ccc(Cl)cc1)n1cncn1` (configuration not stated), the Potency result in assay [1], in assay [2], in [3], in assay [4], in assay [5] and in assay [6] was “inactive” each time. The Potency entry in assay [8], in [9], in assay [12], in assay [13], in assay [14] and in assay [15] was “inactive” each time. Moreover, the Potency result in [17] and in [19] was “inactive” in each case. The Potency in assay [7] was 0.001 µM (active).
Consider `CC(C)(C)NC[C@H](O)c1ccc(O)cc1Cl`, for which the Potency entry in [1], in [2], in [3], in assay [4], in assay [5] and in assay [6] was “inactive” in each case. Besides, the Potency entry in [7], in assay [8], in [20], in [9], in assay [10] and in [11] was “inactive” in each case. The Potency entry in assay [12], in [13], in assay [14], in assay [15], in [18] and in assay [19] was “inactive” in each case.
As for `CCC1(CCC(C)C)C(=O)NC(=O)NC1=O`, the Potency entry in assay [1], in [2], in assay [3], in assay [4], in [5] and in assay [6] was “inactive” each time. For the same compound, the Potency result in assay [7], in assay [8], in [20], in [9], in assay [10] and in assay [11] was “inactive” throughout. Further, the Potency result in assay [12], in assay [13], in [15], in assay [17], in assay [18] and in assay [19] was “inactive” in each case.
On to `CC(C)(O)C=CC(=O)[C@](C)(O)[C@H]1[C@H](O)C[C@]2(C)[C@@H]3CC=C4[C@@H](C=C(O)C(=O)C4(C)C)[C@]3(C)C(=O)C[C@@]12C`, for which the Potency in [1] was 9.68 µM (active); in [2], 10.9 µM (active); in assay [3], 1.31 µM (active); in assay [4], 0.187 µM (active); in assay [5] it was 0.209 µM (active); in [6], 0.187 µM (active). Also, the Potency in [7] was 0.0332 µM (active); in assay [8] it was 1.37 µM (active); in assay [9] it was 0.148 µM (active); in assay [10], 0.105 µM (active); in assay [11], 0.152 µM (active); in assay [12], 0.0372 µM (active). Further, the Potency in [13] was 0.0743 µM (active); in assay [14] it was 0.243 µM (active); in assay [15], 0.0526 µM (active); in assay [17] it was 0.166 µM (active); in [18] it was 0.0296 µM (active).
Take `C[C@@H]1[C@H](O)[C@@H](C)C=CC=CCCC=CC=CC=CC=C[C@H](O[C@H]2O[C@@H](C)[C@H](O)[C@@H](N)[C@@H]2O)CC2O[C@](O)(C[C@@H](O)[C@H](O)CC[C@@H](O)C[C@@H](O)C[C@@H](O)CC(=O)O[C@H]1C)C[C@H](O)[C@H]2C(=O)O`: the Potency result in [1], in assay [2], in [3], in assay [4], in assay [5] and in [6] was “inactive” in each case. Further, the Potency entry in assay [7], in [8], in [20], in assay [9], in assay [10] and in [11] was “inactive” each time. The Potency result in [12], in [13], in assay [14], in [15], in assay [17] and in [18] was “inactive” in each case. For the same compound, the Potency entry in assay [19] was “inactive”.
As for `O=C(Nc1ccccc1-c1ccc(Cl)cc1)c1cccnc1Cl`, the Potency result in assay [1], in assay [2], in assay [3], in [4], in assay [5] and in [7] was “inactive” each time. Besides, the Potency result in assay [8], in assay [9], in assay [10], in [11], in assay [12] and in assay [13] was “inactive” throughout. Further, the Potency entry in [14], in assay [15], in [17], in assay [18] and in assay [19] was “inactive” in each case.
Turning to `Nc1ccc(Cl)cc1N`, the Potency result in assay [1], in assay [2], in [3], in [4], in assay [5] and in assay [7] was “inactive” each time. Also, the Potency entry in [9], in assay [12], in assay [14], in assay [15], in assay [16] and in [18] was “inactive” throughout. Besides, in [19], the Potency entry is “inactive”. In assay [13], the Potency was 24.3 µM (active).
`Cc1ccccc1-n1c(Cn2ncc3c(N)ncnc32)nc2cccc(C)c2c1=O`: the Potency is 0.137 µM (active) in assay [1]; 0.193 µM (active) in assay [2]; 7.39 µM (active) in assay [3]; 0.0935 µM (active) in [4]; 0.0074 µM (active) in [5]; 0.0132 µM (active) in [7]. Moreover, the Potency in [8] was 0.0086 µM (active); in assay [20], 0.0935 µM (active); in assay [10], 0.0083 µM (active); in [14] it was 0.0122 µM (active); in [16] it was 0.0069 µM (active). Moreover, the Potency result in [9], in [15] and in assay [19] was “inactive” throughout.
Regarding `Cc1nc(-c2ccc(-c3ccc(C(=O)N4CCc5cc6c(cc54)C4(CCN(C)CC4)CO6)cc3)c(C)c2)no1`, the Potency result in [1], in [2], in [3], in [4], in assay [5] and in assay [7] was “inactive” each time. For the same compound, the Potency result in assay [8], in assay [20], in assay [9], in assay [10], in assay [12] and in [13] was “inactive” each time. Further, the Potency entry in assay [14], in [15], in assay [17], in assay [18] and in assay [19] was “inactive” each time.
As for `Nc1ccc(Cl)cc1`, the Potency entry in assay [1], in assay [2], in assay [3], in [4], in assay [5] and in [7] was “inactive” throughout. Further, the Potency result in assay [8], in assay [20], in [9], in assay [10], in assay [11] and in [12] was “inactive” each time. Also, the Potency entry in [13], in [14], in [15], in assay [16], in assay [18] and in assay [19] was “inactive” throughout.
As for `NC1=NC(=O)N2CC12` (configuration not stated), the Potency entry in assay [1], in assay [2], in assay [3], in assay [4], in assay [5] and in [20] was “inactive” each time. Moreover, the Potency entry in [9], in assay [11], in assay [12], in [15], in assay [18] and in [19] was “inactive” in each case. The Potency in assay [8] is 19.3 µM (active); in assay [10] it was 13.2 µM (active); in assay [14] it was 21.7 µM (active).
Regarding `CC(O)CN1CCN(CC(=O)[O-])CCN(CC(=O)[O-])CCN(CC(=O)[O-])CC1.[Gd+3]` (configuration not stated), the Potency result in assay [1], in assay [2], in assay [3], in [4], in [5] and in [7] was “inactive” throughout. Moreover, the Potency entry in assay [8], in assay [9], in [10], in [11], in assay [12] and in assay [13] was “inactive” each time. Moreover, the Potency entry in assay [14], in assay [15], in assay [18] and in [19] was “inactive” each time.
